Source: PubChem BioAssay
“And” between values parts separate entries of the source, which are not always exact repeats. Identical values can stand only once. Records with an inconclusive call do not appear. The source made the active and inactive calls. Unless noted, cut-off not given; nearly all actives show AC50 up to about 26 µM.

How the values were obtained:
[1] = viability loss in pontine glioma line – cell-based, SU-DIPG-XXV, MIPE5.0, CellTiter-Glo, qHTS, dose response (AID 1347065); settings: CellTiter-Glo ATP luminescence;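 further: cells exposed to compound for 48 hours before ATP readout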
[2] = growth inhibition of DIPG cells – cell-based, MIPE4.0 library, CellTiter-Glo luminescence, qHTS (AID 1347066; cut-off not given, nearly all actives have AC50 up to about 30 µM;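 further: cells exposed to compound for 48 hours before readout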); settings: SU-DIPG-VI viability, CellTiter-Glo ATP luminescence
[3] = JHH-DIPG-1 glioma cell viability, MIPE5.0 library, CellTiter-Glo luminescence, qHTS (AID 1347067); settings: JHH-DIPG-1 glioma viability, CellTiter-Glo ATP luminescence;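 further: cells exposed to compound for 48 hours before readout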
[4] = growth inhibition of DIPG cells – cell-based, MIPE5.0 library, qHTS (AID 1347068; cut-off not given, nearly all actives have IC50 up to about 30 µM); settings: SU-DIPG-XXV viability
[5] = chitosan synthesis blockers in C. neoformans – flow cytometry, Cibacron Brilliant Red staining (AID 1347148; call rule not given here;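 further: compound exposure lasted three days at 37 degrees C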); settings: Cryptococcus neoformans chitosan, stronger effect = lower value; at 10 µM unless noted
[6] = blockers of cellular phospholipid synthesis – cell-based, LOPAC library, screen 4, primary screen (AID 1347384; call rule not given here); settings: animal cells, phospholipid biosynthesis inhibition screen; at 10 µM
[7] = target: NAD(+) hydrolase SARM1 (Homo sapiens) (UniProt Q6SZW1); test: blocking NAD cleavage by SARM1 SAM-TIR – cell lysate, NAD-Glo luminescence (AID 1508614;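 active means compound whose remaining NAD level is above about 45 nM, limit read from the data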); settings: SAM-TIR HEK293T lysate NADase, at 1 µM, stronger effect = higher value
Chain of NAD(+) hydrolase SARM1 (Homo sapiens) (Q6SZW1 whole entry, looked up, the tested form may be a part): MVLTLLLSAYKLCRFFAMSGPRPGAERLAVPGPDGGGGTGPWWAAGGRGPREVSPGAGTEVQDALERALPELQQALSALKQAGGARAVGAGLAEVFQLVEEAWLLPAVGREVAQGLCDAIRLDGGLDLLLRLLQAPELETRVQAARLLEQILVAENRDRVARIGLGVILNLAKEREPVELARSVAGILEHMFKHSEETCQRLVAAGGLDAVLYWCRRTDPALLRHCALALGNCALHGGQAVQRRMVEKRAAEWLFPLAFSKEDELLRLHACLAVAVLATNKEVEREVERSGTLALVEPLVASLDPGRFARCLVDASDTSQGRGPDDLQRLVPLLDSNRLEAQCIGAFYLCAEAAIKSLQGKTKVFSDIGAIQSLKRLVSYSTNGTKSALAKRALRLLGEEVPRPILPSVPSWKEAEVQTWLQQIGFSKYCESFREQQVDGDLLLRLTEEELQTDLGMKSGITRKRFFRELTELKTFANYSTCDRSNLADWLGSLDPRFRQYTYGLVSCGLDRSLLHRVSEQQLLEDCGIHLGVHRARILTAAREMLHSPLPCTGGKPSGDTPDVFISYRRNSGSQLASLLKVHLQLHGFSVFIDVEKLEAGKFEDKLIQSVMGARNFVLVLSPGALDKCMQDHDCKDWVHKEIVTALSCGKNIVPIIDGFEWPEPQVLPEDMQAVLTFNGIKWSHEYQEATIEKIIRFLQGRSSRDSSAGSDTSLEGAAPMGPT

[8] = target: Mitogen-activated protein kinase 7 (Homo sapiens) (UniProt Q13164); test: Gal4-ERK5 driven luciferase induction – cell-based, HTS, primary screen (AID 1508626;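 active means luciferase signal above three times the same-plate solvent-only control wells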;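 further: luciferase driven by Gal4-ERK5 fusion binding five Gal4 sites before minimal TATA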); settings: HeLa Gal4-ERK5 transactivation, 18 h, at 5 µM, stronger effect = higher value
Chain of Mitogen-activated protein kinase 7 (Homo sapiens) (Q13164 whole entry, looked up, the tested form may be a part): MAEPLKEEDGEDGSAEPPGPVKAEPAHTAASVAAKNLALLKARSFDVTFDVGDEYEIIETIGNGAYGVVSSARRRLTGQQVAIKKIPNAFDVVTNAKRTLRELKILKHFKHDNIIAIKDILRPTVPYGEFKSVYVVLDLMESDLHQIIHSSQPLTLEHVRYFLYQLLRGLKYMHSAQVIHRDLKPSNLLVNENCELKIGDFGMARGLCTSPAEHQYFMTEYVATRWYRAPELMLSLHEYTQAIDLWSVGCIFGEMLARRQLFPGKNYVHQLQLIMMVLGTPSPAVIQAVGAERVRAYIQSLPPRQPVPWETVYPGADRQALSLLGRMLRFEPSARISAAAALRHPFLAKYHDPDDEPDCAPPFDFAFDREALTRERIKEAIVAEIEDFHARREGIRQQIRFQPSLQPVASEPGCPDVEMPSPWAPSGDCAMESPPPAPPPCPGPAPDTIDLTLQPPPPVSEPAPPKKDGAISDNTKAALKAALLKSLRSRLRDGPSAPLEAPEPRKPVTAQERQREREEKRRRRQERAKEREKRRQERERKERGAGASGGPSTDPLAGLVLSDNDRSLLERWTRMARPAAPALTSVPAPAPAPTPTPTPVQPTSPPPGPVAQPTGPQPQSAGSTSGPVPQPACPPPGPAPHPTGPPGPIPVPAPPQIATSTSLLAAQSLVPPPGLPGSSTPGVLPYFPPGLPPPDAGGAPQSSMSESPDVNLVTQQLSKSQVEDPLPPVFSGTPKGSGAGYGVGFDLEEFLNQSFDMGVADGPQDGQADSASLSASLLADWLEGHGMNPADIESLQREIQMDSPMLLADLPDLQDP

[9] = MELAS cybrid and Rieske KO viability enhancers – cell-based, MELAS cybrids, Rieske KO mouse fibroblasts, CellTiter-Glo, primary screen (AID 1508586;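 active means mean z-score across replicates of 1.96 or higher in either the MELAS or the Rieske mutant cell line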;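 further: z relative to plate mean and SD of compound and empty wells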); settings: low glucose
[10] = galactose survival enhancers in mitochondrial complex I cybrids – cell-based, galactose medium, ATP luminescence, primary screen (AID 1645843;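 active means z-score of at least 1.8 in each of two replicates, scored against plate mean and spread of sample wells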;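 further: positive z means more ATP and so rescue of galactose-driven cybrid death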); settings: complex I mutant cybrid cells, 72 h, stronger effect = higher value
[11] = viability loss with induced miR-34 in A549 – imaging, A549 dox-inducible miR-34, nuclei and caspase counts, primary screen (AID 1347080;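 active means compounds whose cell count with miR-34 switched on is under 0.7 times the count with it off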); settings: A549 miR-34 inducible, Hoechst nuclei count, 48 h
[12] = growth inhibition, single agent or in combination, cell-based, chromothripsis tumors, cisplatin or BGB combos (AID 1671449; in the data active means inhibition above about 80%;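 further: cells exposed for 96 hours; 0% = vehicle DMSO and 100% = killing by high DMSO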); settings: LFS_MB_P medulloblastoma cells
[13] = growth inhibition, single agent and combos, cell-based, chromothripsis tumors, cisplatin or BGB combos (AID 1671450; in the data active means inhibition above about 80%;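 further: cells exposed to compound for four days; 0% = vehicle DMSO and 100% = cell killing by high DMSO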); settings: HDN33 neuroblastoma cells, stronger effect = higher value
[14] = growth inhibition, single agents and combos, ICB984, cell-based, cisplatin or BGB combos, synergistic combos for chromothripsis tumors (AID 1671451; call rule not given here;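 further: cells exposed for 96 hours before readout; 0% = vehicle DMSO and 100% = killing by high DMSO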); settings: ICB984 medulloblastoma cells, drug combinations, stronger effect = higher value
[15] = growth inhibition, single agents and combos, LFS_MB_1R, cell-based, cisplatin or BGB combos, synergistic combos for chromothripsis tumors (AID 1671452; in the data active means inhibition above about 80%;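 further: cells exposed for 96 hours before readout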); settings: LFS_MB_1R medulloblastoma cells, stronger effect = higher value
[16] = growth inhibition, single agents and combos, HTB85, cell-based, BGB or cisplatin IC20 combos, synergistic combos for chromothripsis tumors (AID 1671453; in the data active means inhibition above about 80%;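 further: cells exposed for 96 hours before readout; 0% = vehicle DMSO and 100% = high DMSO killing control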); settings: HTB85 osteosarcoma cells, drug combinations, stronger effect = higher value
[17] = growth inhibition, single agents and combos, CRL2098, cell-based, BGB or cisplatin IC20 combos, synergistic combos for chromothripsis tumors (AID 1671454; in the data active means inhibition above about 80%;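 further: cells exposed for 96 h before readout; 0% = vehicle DMSO and 100% = killing by high DMSO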); settings: CRL2098 osteosarcoma cells, drug combinations, stronger effect = higher value
[18] = growth inhibition, single agents and combos, HD-MB03, cell-based, BGB or cisplatin IC20 combos, synergistic combos for chromothripsis tumors (AID 1671455; in the data active means inhibition above about 83%;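 further: 0% = vehicle DMSO and 100% = high DMSO as cytotoxic control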); settings: HD-MB03 medulloblastoma cells, stronger effect = higher value
[19] = MELAS cybrid survival, CellTiter-Glo 48 h, stronger effect = higher value
[20] = Rieske KO mouse fibroblast survival, CellTiter-Glo 72 h
[21] = measured here: combination with BGB IC40, at 0.05 µM

In the case of `COc1ccc(C2CNC(=O)C2)cc1OC1CCCC1` (configuration not stated), the outcome [1] is reported as “inactive”, the outcome [2] is reported as “inactive” and the outcome [3] is reported as “inactive”. For the same compound, the outcome [4] was “inactive”, the fold fluorescence [5] was 10.1 [at 181.6 µM] (inactive) and the outcome [6] was “inactive”. The remaining NAD [7] was 10 nM (inactive) and the luciferase signal [8] was 72 AU (inactive).

With `CC[N+](CC)(CC)CCOc1cccc(OCC[N+](CC)(CC)CC)c1OCC[N+](CC)(CC)CC` the outcome [1] was “inactive”, the outcome [2] was “inactive” and the outcome [3] was “inactive”. For the same compound, the outcome [4] was “inactive”, the outcome [6] was “inactive” and the z-score [9, 19] was -0.318 (inactive) and -0.405 (inactive) and -0.918 (inactive). The z-score [9, 20] was 0.619 and -0.334 and -0.59, the remaining NAD [7] was 10 nM (inactive) and the luciferase signal [8] was 216 AU (active). For the same compound, the z-score [10] was 0.34 (inactive) and 0.415 (inactive).

With `CN1CCC(=C2c3ccccc3CCc3sccc32)CC1` the outcome [1] was “inactive”, the outcome [2] was “inactive” and the outcome [3] was “inactive”. The outcome [4] was “inactive”, the z-score [9, 19] was -0.441 (inactive) and -0.79 (inactive) and the z-score [9, 20] was -0.11 and 0.709. For the same compound, the remaining NAD [7] was 10 nM (inactive), the luciferase signal [8] was 76 AU (inactive) and the z-score [10] was -0.795 (inactive).

In the case of `S=P(N1CC1)(N1CC1)N1CC1`, the outcome [1] is reported as “inactive”, the outcome [2] is reported as “inactive” and the outcome [3] is reported as “inactive”. For the same compound, the outcome [4] was “inactive”, the fold change ([11]; stronger effect = lower value, cell number ratio, induced over uninduced) was 0.906 (inactive) and the fold change ([11]; measured here: relative caspase fold change +Dox/-Dox) was 2.37. For the same compound, the cell count ([11]; measured here: total cells with miR-34 induction, stronger effect = lower value) was 2790, the cell count ([11]; measured here: total cells without miR-34 induction) was 3080 and the remaining NAD [7] was 10 nM (inactive). The luciferase signal [8] was 40 AU (inactive), the inhibition ([12]; at 0.5 µM, stronger effect = higher value) was -23.2% (inactive) and -26.3% (inactive) and the inhibition ([12]; measured here: combination with BGB IC20, at 0.005 µM) was 4.28% and -9.96%. The inhibition ([12]; measured here: combination with BGB IC40, at 0.005 µM) was -18.6% and -23.3%, the inhibition [12, 21] was -9.26% and -20.5% and the inhibition ([12]; measured here: combination with cisplatin, at 0.5 µM, stronger effect = higher value) was -29.9% and -42.7%. The inhibition ([12]; measured here: combination with cisplatin, at 5 µM, stronger effect = higher value) was -29% and -10.5%, the inhibition ([13]; BGB combo, at 5 µM) was 10.9% and 17% and the inhibition ([13]; at 0.5 µM) was -22.8% (inactive) and -4.61% (inactive). For the same compound, the inhibition ([13]; cisplatin combo, at 5 µM) was -33.8% and -6.48%, the inhibition ([13]; measured here: with BGB IC20 combination, at 0.5 µM) was -8.9% and -5.09% and the inhibition ([13]; measured here: with cisplatin IC20 combination, at 0.5 µM) was -36% and 8.65%. For the same compound, the inhibition ([13]; single agent, at 5 µM) was -17.8% and -15.5%, the inhibition ([14]; BGB IC20 combo, at 0.005 µM) was -28.8% and -30.2% and the inhibition ([14]; BGB IC40 combo, at 0.005 µM) was -42.6% and -1.02%. For the same compound, the inhibition ([14]; BGB IC40 combo, at 0.05 µM) was -71.3% and -1.28%, the inhibition ([14]; at 0.5 µM) was -28.5% (inactive) and -18.4% (inactive) and the inhibition ([14]; cisplatin combo, at 0.05 µM) was -78.1% and -1.28%. For the same compound, the inhibition ([14]; cisplatin combo, at 0.5 µM) was -36.2% and -27%, the inhibition ([14]; cisplatin combo, at 5 µM) was -39.5% and -6.98% and the inhibition ([14]; measured here: 5 uM single agent, at 5 µM) was -8.68% and -10.4%. For the same compound, the inhibition ([15]; at 0.5 µM) was -9.66% (inactive) and -3.23% (inactive), the inhibition [15, 21] was -28.2% and 8.25% and the inhibition ([15]; measured here: combination with cisplatin, at 0.5 µM) was -26.8% and 11.1%. For the same compound, the inhibition ([15]; measured here: combination with cisplatin, at 5 µM) was -75% and -8.13%, the inhibition ([16]; at 0.5 µM) was -27.7% (inactive) and -19.6% (inactive) and the inhibition ([16]; measured here: with BGB IC20, at 0.5 µM) was -28% and -46.5%. For the same compound, the inhibition ([16]; measured here: with BGB IC20, at 5 µM) was 12.6% and 4.5%, the inhibition ([16]; measured here: with cisplatin IC20, at 0.5 µM) was -41.1% and -12.7% and the inhibition ([16]; measured here: with cisplatin IC20, at 5 µM) was -24.2% and -0.841%. For the same compound, the inhibition ([16]; single agent, at 5 µM) was -13.2% and -18.3%, the inhibition ([17]; at 0.5 µM) was -50.3% (inactive) and -34.6% (inactive) and the inhibition ([17]; measured here: combination with BGB at IC20, at 0.5 µM) was -22.9% and -20.1%. For the same compound, the inhibition ([17]; measured here: combination with cisplatin at IC20, at 0.5 µM) was -36.2% and -49.4%, the inhibition ([18]; at 0.5 µM) was -12.6% (inactive) and -4.94% (inactive) and the inhibition ([18]; measured here: combo with BGB at IC20, at 0.5 µM) was -12.8% and -2.1%. For the same compound, the inhibition ([18]; measured here: combo with cisplatin at IC20, at 0.5 µM) was -11.1% and -9.72%.

In the case of `NC(=O)OCC(COC(N)=O)c1ccccc1`, the outcome [1] is reported as “inactive”, the outcome [2] is reported as “inactive” and the outcome [3] is reported as “inactive”. For the same compound, the outcome [4] was “inactive”, the outcome [6] was “inactive” and the z-score [9, 19] was 0.426 (inactive) and -0.303 (inactive). For the same compound, the z-score [9, 20] was 0.386 and -0.256, the luciferase signal [8] was 112 AU (inactive) and the z-score [10] was 0.13 (inactive) and 0.59 (inactive) and 0.445 (inactive).
